Results reported in PubChem BioAssay AID652154 (Broad Institute, 2013).
Among all 360,000 compounds or so, about 4,200 (1.2%) were called active. The list comes from a sample in which actives are over-represented; it also holds similar structures and randomly drawn compounds. Values without a mark were called inactive.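 Rule for the calls: active = mean replicate inhibition at least 60% with every replicate also reaching 60%; inconclusive = only one of the two criteria is met; inactive = mean below 60% and not all replicates reaching 60%.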

Assay: PAX8 transcriptional activity inhibition in RMG-I – RMG-I cells, luciferase, single concentration, primary screen (AID 652154);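 note: luciferase light reporting Pax8 driven TPO promoter activity; plate controls were median of neutral control wells for no effect and mitoxantrone controls for full effect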
Details: RMG-I TPO-luciferase reporter, SteadyGlo, 24 h; at 12.6 µM; active compounds read high
For `COc1ccc(NC(=O)N(C)C[C@H]2Oc3ccc(NC(=O)Cc4cn(C)c5ccccc45)cc3CC(=O)N([C@@H](C)CO)C[C@H]2C)cc1`, the inhibition was 16.5%. In the case of `CCCc1cn(CC[C@@H]2CC[C@@H](NC(=O)C3CC3)[C@H](CO)O2)nn1`, the inhibition is reported as -17.8%. For `COc1ccc(C(C#N)=C2C=CC(=NO)c3ccccc32)cc1`, the inhibition was 70.5% (active). `Cn1cnc(S(=O)(=O)N2C[C@@H](O)COC[C@@H]3O[C@H](CC(=O)NCc4ccc(F)cc4)CC[C@H]32)c1` showed an inhibition of -3.38%. In the case of `COc1cccc(C#Cc2ccc([C@H]3[C@@H](CO)N(C(=O)c4ccccn4)[C@H]3C#N)cc2)c1`, the inhibition is reported as 92.4% (active). `C[C@@H]1CN([C@@H](C)CO)C(=O)c2cc(NC(=O)CCCN(C)C)ccc2O[C@H]1CN(C)Cc1ccccc1` gave an inhibition of -7.53%. With `Cc1ccc(S(=O)(=O)N(C)C[C@@H]2Oc3c(NC(=O)c4ccncc4)cccc3C(=O)N([C@@H](C)CO)C[C@@H]2C)cc1` the inhibition was 1.41%. With `CCN1[C@@H]2c3cccc(=O)n3C[C@H]1[C@H](CO)[C@H]2C(=O)NC1Cc2ccccc2C1` the inhibition was -4.92%. Compound `C=CCC[C@H](Cc1ccc(F)cc1)C(=O)OC[C@H](C)NC(=O)[C@H](CC=C)CC(=O)N(CCO)Cc1ccccc1` has an inhibition of 23.7%. For `CN1C[C@H](O)COC[C@H]2O[C@H](CC(=O)NC3CCC3)CC[C@@H]21`, the inhibition was -17.3%. Work on `CS(=O)(=O)Nc1cccc(-c2cn3ccccc3n2)c1` yielded an inhibition of -44.1%. `COc1ccc(NC(=O)N(C)C[C@H]2OCCCC[C@H](C)Oc3ccc(NS(=O)(=O)c4ccc(Cl)cc4)cc3C(=O)N([C@@H](C)CO)C[C@H]2C)cc1` showed an inhibition of -13.3%. With `C[C@@H]1CN([C@H](C)CO)C(=O)c2cccc(NC(=O)CCCCCC(=O)Nc3ccccc3N)c2O[C@H]1CN(C)Cc1ccc(Oc2ccccc2)cc1` the inhibition was 71.9% (active). `CCC(=O)c1ccc(OC(=O)/C=C/c2cc(OC)c(OC)c(OC)c2)cc1` showed an inhibition of -5.71%. With `CC1=C(C(=O)OC2CCCCC2)C(c2cccnc2)n2ncnc2N1` (centres undefined) the inhibition was 143% (active). `O=C(CCCCCn1c(=S)[nH]c2cc3c(cc2c1=O)OCO3)N1CCN(c2ccc(F)cc2)CC1` showed an inhibition of 3.47%. For `Cc1cc2occ(CC(=O)NNC(=O)c3ccccc3F)c2cc1C`, the inhibition was -1.24%. For `O=C(Nc1ccccc1F)N1CC(=O)N2[C@H](C1)[C@@H](c1ccc(C#CC3CC3)cc1)[C@@H]2CO`, the inhibition was -14.6%. For `O=C(Cc1ccccc1)N1C[C@@H]2[C@H](c3ccccc31)[C@@H](CO)N2C(=O)C1CCOCC1`, the inhibition was 10.4%. `Cc1ccccc1-c1n[nH]c(=S)n1/N=C/c1ccc(-c2ccccc2Br)o1` showed an inhibition of -5.71%. Compound `CCOCc1nnc(NC(=O)CCS(=O)(=O)Cc2ccccc2)s1` has an inhibition of 50.3%. With `O=C(C1CCCC1)N1CC(=O)N2[C@H](CO)[C@H](c3ccc(Br)cc3)[C@H]2C1` the inhibition was -9.22%. With `CCOc1ccccc1NC(=O)Cn1nnc(C(=O)NCc2cccs2)c1N` the inhibition was 68.5% (active). In the case of `O=C(c1ccncc1)N1CCCCN2[C@H](CO)[C@@H](c3ccc(C#Cc4ccccn4)cc3)[C@H]2C1`, the inhibition is reported as 5.08%. Work on `C[C@@H]1CN([C@H](C)CO)C(=O)c2cc(Br)cnc2O[C@@H]1CN(C)C(=O)Nc1ccc(F)cc1` yielded an inhibition of 9.97%. With `COc1ccc(S(=O)(=O)N2CCCCN3[C@H](CO)[C@H](c4ccc(C5=CCCCC5)cc4)[C@@H]3C2)cc1` the inhibition was 69.6% (active). Compound `C[C@H]1CCCCO[C@@H](CN(C)Cc2ccncc2)[C@@H](C)CN([C@@H](C)CO)C(=O)c2cc(NC(=O)Nc3ccc(F)cc3)ccc2O1` has an inhibition of -6.76%. Compound `CN(C)CC#Cc1ccc([C@H]2[C@@H](CO)N(C(=O)C3CCC3)[C@H]2C#N)cc1` has an inhibition of 3.44%. For `Cc1ccccc1-c1ccc([C@@H]2[C@@H](CO)N3CCCCN(C(=O)Nc4cccc(F)c4)C[C@H]23)cc1`, the inhibition was 10.4%. Compound `Cc1noc(C)c1NC(=O)N(C)C[C@H]1Oc2ccc(NC(=O)C3CCCCC3)cc2CC(=O)N([C@@H](C)CO)C[C@H]1C` has an inhibition of -10.9%. In the case of `Cc1cccc(C)c1NC(=O)CCS(=O)(=O)c1cccc2nsnc12`, the inhibition is reported as 15.3%. For `O=C(Nc1cc(Cl)cc(Cl)c1)N[C@@H]1CC[C@H](CCNS(=O)(=O)c2cccc(F)c2)O[C@H]1CO`, the inhibition was 13.6%. In the case of `O=C(CN1CCOCC1)N1CCCCN2[C@H](C1)[C@H](c1ccc(-c3ccccc3F)cc1)[C@@H]2CO`, the inhibition is reported as 0.84%. With `CS(=O)(=O)N(Cc1ccc(Cl)cc1)c1ccc(C(=O)NCCSCc2ccco2)cc1` the inhibition was 61.6% (active). `Cc1ccc(S(=O)(=O)Nc2ccc3c(c2)C(=O)N([C@@H](C)CO)C[C@@H](C)[C@H](CN(C)CC2CC2)O3)cc1` showed an inhibition of -3.68%. Compound `CC(=O)Nc1cccc(NC(=O)c2ccc3c(c2)CCN3S(C)(=O)=O)c1` has an inhibition of -7.18%. In the case of `O=C(N/N=C/c1ccccc1O)/C(=C/c1ccccc1)CCO`, the inhibition is reported as 8.09%. Work on `CNC[C@@H]1Oc2cc(C#CC3(O)CCCC3)ccc2S(=O)(=O)N([C@@H](C)CO)C[C@H]1C` yielded an inhibition of 9.72%. `C[C@@H]1CN([C@H](C)CO)C(=O)c2cc(NC(=O)Nc3ccc(F)cc3)ccc2O[C@@H](C)CCCCO[C@@H]1CN(C)CC1CCCCC1` gave an inhibition of 17%. With `C[C@@H]1CCCCO[C@H](CN(C)S(=O)(=O)c2cn(C)cn2)[C@@H](C)CN([C@@H](C)CO)C(=O)c2cc(NC(=O)c3ccncc3)ccc2O1` the inhibition was -1.88%. For `C[C@@H]1CCCCO[C@H](CN(C)Cc2ccc(C(F)(F)F)cc2)[C@H](C)CN([C@H](C)CO)C(=O)c2cc(NC(=O)Nc3ccc(F)cc3)ccc2O1`, the inhibition was 92.5% (active). For `C=C1C(=O)OC2C1CCC(C)=CCCC1(C)OC21` (centres undefined), the inhibition was 108% (active). For `COc1ccc(NC(=O)Nc2ccc3c(c2)[C@@H]2C[C@H](CC(=O)N[C@@H](C)c4ccccc4)O[C@@H](CO)[C@@H]2O3)cc1`, the inhibition was -20.1%. With `CCOc1c(Nc2cccc(Cl)c2)c(=O)c1=O` the inhibition was -11.1%. `COC(=O)CSc1nnc(NC(=O)CCc2ccccc2)s1` showed an inhibition of -0.955%. For `OCCCNc1nccc(-c2cc(Nc3cccc(Cl)c3)ncn2)n1`, the inhibition was 107% (active). `CCCC#Cc1ccc2c(c1)O[C@@H](CN(C)C(=O)CC)[C@H](C)CN([C@H](C)CO)S2(=O)=O` showed an inhibition of -8.15%. For `Cc1cc(C)cc(N(CC(=O)NCCSCc2ccco2)S(C)(=O)=O)c1`, the inhibition was 3.24%. For `O=c1ccn([C@@H]2O[C@H](CNS(=O)(=O)c3cc4ccccc4s3)[C@@H](O)[C@H]2O)c(=O)[nH]1`, the inhibition was 78.9% (active). Work on `CCOC(=O)c1c(C)[nH]c(C)c1S(=O)(=O)NCCCc1ccco1` yielded an inhibition of -4.09%. Work on `COC(=O)Cn1c(O)c(N=NC(=O)OC)c2ccccc21` yielded an inhibition of 8.64%. For `C[C@@H]1CN([C@@H](C)CO)C(=O)Cc2cc(NS(=O)(=O)c3ccc(Cl)cc3)ccc2O[C@H]1CN(C)Cc1ccc(C(F)(F)F)cc1`, the inhibition was 84.5% (active). In the case of `COc1cccc2sc(N(CCCN(C)C)C(=O)CCS(=O)(=O)c3ccccc3)nc12`, the inhibition is reported as 97.8% (active). Compound `COCC(=O)Nc1ccc2c(c1)C(=O)N(C)C[C@H](OC)[C@@H](C)CN(CC1CC1)[C@@H](C)CO2` has an inhibition of -3.11%. With `CCC(=O)Nc1ccc(Nc2nc(Cl)nc(Nc3ccc(NC(=O)CC)cc3)n2)cc1` the inhibition was 1.45%. `Cc1noc(C)c1NC(=O)Nc1ccc2c(c1)C(=O)N([C@@H](C)CO)C[C@@H](C)[C@H](CN(C)C(=O)Nc1ccc(C(F)(F)F)cc1)OCCCC[C@@H](C)O2` gave an inhibition of -4.84%. Compound `CC(C)C#Cc1ccc([C@H]2[C@@H](CO)N3CCCCN(C(=O)Nc4ccccc4)C[C@H]23)cc1` has an inhibition of 7.15%. For `COCCNC(=O)C[C@H]1CC[C@H](NS(=O)(=O)c2ccc(C)cc2)[C@@H](CO)O1`, the inhibition was -3.36%. Compound `C[C@@H]1CCCCO[C@@H](CN(C)S(=O)(=O)c2cn(C)cn2)[C@H](C)CN([C@H](C)CO)C(=O)c2cc(NS(=O)(=O)c3ccc(Cl)cc3)ccc2O1` has an inhibition of 4.97%. `Cc1ccc(S(=O)(=O)N(C)C[C@H]2OCCCC[C@@H](C)Oc3ccc(NS(C)(=O)=O)cc3C(=O)N([C@H](C)CO)C[C@@H]2C)cc1` showed an inhibition of -9.1%. Work on `C/C=C/c1ccc([C@@H]2[C@H](CO)N(C(C)=O)[C@H]2CN(CC)C(=O)CN(C)C)cc1` yielded an inhibition of 9.68%. `CC=Cc1ccc2n(c1=O)C[C@@H]1[C@@H](CO)[C@H](C(=O)NCC(F)(F)F)N(CCc3ccccc3)[C@H]21` (mixture of isomers) showed an inhibition of 5.7%. For `C[C@H]1CCCCO[C@@H](CN(C)S(=O)(=O)c2cccs2)[C@@H](C)CN([C@@H](C)CO)C(=O)c2cc(NS(=O)(=O)c3ccc(Cl)cc3)ccc2O1`, the inhibition was 78.6% (active). In the case of `COc1ccc2[nH]c(C(=O)Nc3ccccc3Cl)cc2c1`, the inhibition is reported as -22.1%. `CN(C)CC#Cc1ccc([C@@H]2[C@H](CO)N3C(=O)CN(C(=O)Cc4cccnc4)C[C@@H]23)cc1` gave an inhibition of 17.8%. With `C[C@@H]1CN([C@H](C)CO)C(=O)Cc2cc(NC(=O)CCN3CCOCC3)ccc2O[C@H]1CN(C)Cc1ccncc1` the inhibition was -2.37%. In the case of `Cc1cccc(S(=O)(=O)N2C[C@H]3[C@@H](c4ccccc42)[C@H](CO)N3Cc2ccc3c(c2)OCO3)c1`, the inhibition is reported as 32%. `Cc1noc(/C=C/N(C)C)c1S(=O)(=O)N1CCCC(C(=O)NCc2ccco2)C1` (centres undefined) gave an inhibition of 38.6%. For `C[C@@H]1CN([C@H](C)CO)S(=O)(=O)c2ccc(C#CC3CCCC3)cc2O[C@@H]1CN(C)C(=O)Cc1ccncc1`, the inhibition was 90.6% (active). With `O=C(c1cccc(F)c1)N1CCCCN2[C@H](CO)[C@@H](c3ccc(-c4cncnc4)cc3)[C@H]2C1` the inhibition was -27.3%. With `C=CCn1c(COc2cccc3cccnc23)nnc1SCC(=O)OC` the inhibition was 21.9%. In the case of `C[C@H](CO)N1C[C@H](C)[C@H](CN(C)CC2CC2)Oc2cc(-c3ccc(F)cc3)ccc2S1(=O)=O`, the inhibition is reported as -2.31%. For `COc1ccc(NC(=O)N(C)C[C@H]2Oc3ccc(NS(=O)(=O)c4ccc(C)cc4)cc3C(=O)N([C@@H](C)CO)C[C@H]2C)cc1`, the inhibition was 2.38%. `Cc1onc(-c2ccccc2)c1C(=O)N=C(N)c1ccc(Cl)cc1` showed an inhibition of 8.52%. `CC(C)NC(=O)N[C@@H]1CC[C@H](CCn2cc(-c3ccccc3)nn2)O[C@H]1CO` gave an inhibition of -6.01%. `C[C@H](CO)N1C[C@H](C)[C@H](CN(C)CC2CCCCC2)OCCCC[C@H](C)Oc2ccc(NS(=O)(=O)c3ccc(F)cc3)cc2C1=O` gave an inhibition of 52.9%. In the case of `N#C[C@@H]1N[C@@H](CO)[C@@H]1c1ccc(C#Cc2ccccc2F)cc1`, the inhibition is reported as -118%. For `O=C(C[C@H]1C=C[C@H](NC(=O)Nc2ccccc2F)[C@@H](CO)O1)NCc1ccc(Cl)cc1`, the inhibition was -8.13%. In the case of `Cc1cc(=O)c2ccc(NC(=O)c3ccccc3)cc2[nH]1`, the inhibition is reported as -7.38%. `O=C(N/N=C\c1cccc(Br)c1)c1ccccc1-n1cccc1` gave an inhibition of 24.9%. `Cc1noc(C)c1NC(=O)N(C)C[C@H]1OCCCC[C@H](C)Oc2ccc(NC(=O)Nc3ccccc3)cc2C(=O)N([C@H](C)CO)C[C@@H]1C` showed an inhibition of 8.48%. Compound `CCS(=O)(=O)N1[C@H](C#N)[C@H](c2ccc(-c3cccc(F)c3)cc2)[C@@H]1CO` has an inhibition of -12.2%. In the case of `COc1ccccc1/C=C1\SC(=O)N(CCC(=O)N(C)C2CCS(=O)(=O)C2)C1=O` (centres undefined), the inhibition is reported as -11.6%. For `COc1ccc2[nH]c3c(C)c4cc[n+](C)cc4c(C)c3c2c1`, the inhibition was 70.3% (active).
